# Laboratory results: the supplement of paper PMC9694430
# Counter-ions that a name gives are not always drawn.
# System: LOC_OS03G50450-cb001
# Assay: thermal shift delta Tm vs DMSO control; higher = stronger stabilization (binding)
# Details: 12.5 µM; protein concentration 2 µM
# Procedure, shortened: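 Compounds dissolved in DMSO were added to purified rice kinase domain constructs, which had been expressed in E. coli, for differential scanning fluorimetry. Each well held 19.5 μl of 2 μM kinase in 100 mM potassium phosphate pH 7.5, 150 mM NaCl, 10% glycerol and 5 × SYPRO Orange. Fluorescence was followed from 25°C to 95°C at a rate of 0.05°C/s. Shifts in Boltzmann-fitted melting temperature are triplicate means relative to DMSO-only protein.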
row,Compound,thermal shift delta Tm [°C]
1,CCn1c(=O)c(-c2ccc(-c3cncs3)cc2Cl)cc2cnc(Nc3ccc(N4CCN(C)CC4)cc3)nc21,1.1
2,CNC(=O)c1cccc(-c2ccc3c(N4CCOC[C@@H]4C)nc(N4CCOC[C@@H]4C)nc3n2)c1 [Vistusertib (AZD2014)],0.09
3,CC(C)S(=O)(=O)c1ccc2nccc(Nc3ccc4scnc4c3)c2c1,0.37
4,Cn1cc(-c2ccc3ncc(Cc4ccc5ncccc5c4)n3n2)cn1,0.05
5,N#Cc1ccc2ncnc(NCCc3ccccc3)c2c1 [Senexin A],0.68
6,O=C1NC(=O)/C(=C/c2ccc3nccc(-c4ccncc4)c3c2)S1,0.79
7,Cn1cnc2c(F)c(Nc3ccc(Br)cc3F)c(C(=O)NOCCO)cc21,0.43
8,Cc1cc(Nc2ncc(Cl)c(Nc3ccccc3S(=O)(=O)C(C)C)n2)c(OC(C)C)cc1C1CCNCC1 [Ceritinib (LDK378)],0.56
9,Cc1nc2ccc(-n3ncc(C(=O)c4cc5ccccc5[nH]4)c3N)cc2[nH]1,-0.16
10,C=C[C@@](C)(/C=C/c1ccc(O)cc1)CCC=C(C)C [Bakuchiol],0.04
11,"C=CC(=O)Nc1cccc(Nc2nc(Nc3ccc(N4CCN(C(C)=O)CC4)cc3OC)ncc2C(F)(F)F)c1 [Rociletinib (CO-1686, AVL-301)]",1.7
12,"CCCS(=O)(=O)Nc1ccc(F)c(C(=O)c2c[nH]c3ncc(-c4ccc(Cl)cc4)cc23)c1F [Vemurafenib (PLX4032, RG7204)]",1.54
13,COc1cc(OC)c(C=C2C(=O)Nc3ccccc32)c(OC)c1,-0.29
14,CCN(CC)CCCC(C)Nc1nc(C)cc(Nc2ccc3nc(C)cc(N)c3c2)n1 (centres undefined),0.59
15,CN1CC(O)C2=C/C(=N/NC(N)=O)C(=O)C=C21 (centres undefined) [Carbazochrome],0.96
16,Cc1cc(Nc2cc(N3CCN(C)CC3)nc(/C=C/c3ccccc3)n2)n[nH]1,8.43
17,Cc1ccc(NC(=O)Nc2cc(C(F)(F)F)ccc2F)cc1Nc1ccc2c(c1)NC(=O)/C2=C\c1ccc[nH]1,1.31

row,Compound,thermal shift delta Tm [°C]
1,CO[C@H]1C[C@@H]2CC[C@@H](C)[C@@](O)(O2)C(=O)C(=O)N2CCCC[C@H]2C(=O)O[C@H]([C@H](C)C[C@@H]2CC[C@@H](O)[C@H](OC)C2)CC(=O)[C@H](C)/C=C(\C)[C@@H](O)[C@@H](OC)C(=O)[C@H](C)C[C@H](C)/C=C/C=C/C=C/1C [Rapamycin (Sirolimus)],0.2
2,C[S+]([O-])c1ccc(-c2nc(-c3ccc(F)cc3)c(-c3ccncc3)[nH]2)cc1 (centres undefined),0.08
3,CO[C@H]1CC[C@H](N2C(=O)CNc3ncc(-c4ccc(C(C)(C)O)nc4)nc32)CC1,0.22
4,O=C(Nc1ccccc1C(=O)NC1CCCCNC1=O)c1cc2ccccc2s1 (centres undefined),0.22
5,CCN1CCN(Cc2ccc(-c3cc4c(N[C@H](C)c5ccccc5)ncnc4[nH]3)cc2)CC1,0.56
6,Cc1cnc(NC(=O)Nc2cc(Br)c(C)cc2OC[C@@H]2CNCCO2)cn1,0.51
7,Cc1ccc(NC(=O)c2ccc(CN3CCN(C)CC3)cc2)cc1Nc1nccc(-c2cccnc2)n1 [Imatinib Mesylate (STI571)],-0.05
8,NC(=O)c1ccc(N(C(N)=O)c2c(F)cccc2F)nc1-c1ccc(F)cc1F,0.14
9,Cc1nc(-c2cn3c(n2)-c2ccc(-c4cnn(C(C)(C)C(N)=O)c4)cc2OCC3)n(C(C)C)n1 [Taselisib (GDC 0032)],0.34
10,COc1cc(N2CCC(N(C)C)CC2)ccc1Nc1ncc(Cl)c(Nc2ccccc2P(C)(C)=O)n1,0.35
11,COc1cc2c(Nc3ccc(NC(=O)c4ccccc4)cc3)ncnc2cc1OCCCN1CCOCC1,0.3
12,CNC(=O)c1cc(Oc2ccc(NC(=O)Nc3cc(C(C)(C)C)nn3-c3ccc4ncccc4c3)c(F)c2)ccn1 [Rebastinib (DCC-2036)],0.33
13,CC(C)(CO)n1cc(C(=O)c2cncc(NC(=O)Cc3ccc(Cl)cn3)c2)c2cnc(N)nc21,0.47
14,CS(=O)(=O)N1CCN(Cc2cc3nc(-c4cccc5[nH]ncc45)nc(N4CCOCC4)c3s2)CC1 [Pictilisib (GDC-0941)],0.22
15,C[C@@H]1COC(Nc2ccc3ncnc(Nc4ccc(OCc5nccs5)c(Cl)c4)c3c2)=N1 [Varlitinib],0.46
16,COc1cc(Nc2ncc(F)c(Nc3ccc4c(n3)NC(=O)C(C)(C)O4)n2)cc(OC)c1OC,10.5
17,CC(C)n1nc(-c2ccc3oc(N)nc3c2)c2c(N)ncnc21,0.47
